MITF act: increases MITF-driven TRPM1 promoter luciferase signal; SK-MEL-5 TRPM1-promoter luciferase, 24 h; % of positive control, neutral wells = 0; activation, % at 12.5 µM; hit rate 0.75% among 300,000; AID 588334;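 active = mean activation of at least 80% with every replicate also reaching 80%; inconclusive = mean reaches 80% but some replicate falls short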
HSF1 inhib: HSF1 inhibition; NIH3T3-HGL HSE-luciferase, MG132-induced, luminescence 8 h; hits give low values; activity change, negative = inhibition, % at 7.5 µM (by protocol); hit rate 0.77% among 300,000;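 active = more than half of replicate wells show activity change below -50%, luminescence cut by over half; inconclusive = some wells, but at most half, below -50%; inactive = no replicate well below -50%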;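 also: luciferase reports HSF-1 transcriptional activity via heat shock element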
HSF-1 act: increases HSF-1 driven luciferase reporter signal. NIH3T3-HGL HSF-1 luciferase reporter, MG132, 8 h; 100% = twice DMSO control signal. activation, % at 9 µM. hit rate 1.7% among 300,000. AID 504408;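 active = mean replicate activation of at least 50% with a set share of replicates each reaching 50%; inconclusive = only one of those two conditions met; inactive = mean below 50% and too few replicates reaching it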
esBAF inh: SWI/SNF esBAF complex inhibition | mouse ES cells, Bmi1-luciferase knock-in reporter, 24 h; 100% = twice the neutral-well signal | reporter increase, % at 12.5 µM | hit rate 2% among 350,000; in the data active = activation above about 40%; inconclusive = no clear call, values can overlap the other calls;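 also: a rise in the Bmi1 reporter signal indicates esBAF inhibition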
SMARCA2 activ: activators of SMARCA2 function; MG213 cells, MMTV-luciferase reporter, dexamethasone, overnight; activation, % at 9.1 µM; hit rate 1% among 370,000; AID 652017; in the data active = activation above about 7.8%
Wnt bcat act: Wnt/beta-catenin pathway activation; Wnt/beta-catenin reporter cell assay, activator, plate reader; hit rate 1.2% among 300,000; activation, % at 9.35 µM; in the data active = activation above about 30%, passing the limit was not always enough; inconclusive = no clear call, values can overlap the other calls
SMARCA2 conf: SMARCA2 activation, confirmation screen; shares compounds with SMARCA2 activ; MG213 cells, MMTV-luciferase with dexamethasone, luminescence, overnight; MG213 cells expressing E1A, Rb sequestered; DMSO wells 0%, reference activator 100%; activation, % at 9.1 µM; hit rate 30% among 3,500; AID 652260;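 active = activation above its plate's cutoff, the mean activation of tested wells plus 3 SD, cut at about 7.9% in these data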
GAL4-VP16 Luc: counter-screen for SMARCA2 activators: GAL4-VP16 luciferase reporter activation | shares compounds with SMARCA2 activ | HEK293 GAL4-VP16 pG5luc reporter, luciferase luminescence; scaled: DMSO wells 0%, SAHA wells 100% | activation, % at 9.1 µM | hit rate 41% among 3,500 | AID 686939;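 active = activation above the solvent-only control well mean plus 3 SD, averaged across control plates, cut at about 5.2% in these data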
A number is an active result; 0 = inactive; ? = inconclusive; - = not tested or not shown. In the library only some 4.3% were active in any assay of this set; here they are far more common.

SMILES	MITF act	HSF1 inhib	HSF-1 act	esBAF inh	SMARCA2 activ	Wnt bcat act	SMARCA2 conf	GAL4-VP16 Luc
C[C@H](CO)N1C[C@H](C)[C@H](CN(C)Cc2ccccc2)Oc2ccc(NC(=O)CCN3CCOCC3)cc2CC1=O	-	-	-	0	-	-	-	-
O=C(Nc1ccc(CN2CCOCC2)cc1)c1cccs1	0	0	0	0	8.5	-	0	0
CCCNC(=O)[C@@H]1[C@@H](CO)[C@@H]2Cn3c(cccc3=O)[C@H]1N2C(=O)C1CCCC1	-	-	-	0	-	-	-	-
COc1cccc(C2=CC(c3cccc(OC)c3OC(F)F)n3nnnc3N2)c1 (stereo unspecified)	0	0	0	0	0	0	-	-
CC1=CC2=NC(=O)/C(=C\c3cc(C)n(-c4cccc(Cl)c4)c3C)C(=N)N2O1	0	0	0	-	9.1	0	0	0
COc1ccc(-c2nn(-c3ccccc3)cc2/C=N/Nc2cccc(C(=O)O)c2)cc1	0	-	-	47	9.1	0	0	0
C[C@@H]1CN([C@H](C)CO)S(=O)(=O)c2ccc(C3=CCCC3)cc2O[C@@H]1CN(C)C(=O)c1ccncc1	-	-	-	0	-	-	-	-
CC(C)CCNC(=O)C1CC(c2cccc([N+](=O)[O-])c2)=NO1 (stereo unspecified)	0	0	0	0	0	0	-	-
C[C@@H]1CN([C@H](C)CO)C(=O)c2c(c3ccccc3n2C)-c2ccccc2CO[C@@H]1CN(C)Cc1cccnc1	-	-	-	0	-	-	-	-
O=C(Nc1ccc2c(c1)OCCO2)N1CCOCC1	0	?	0	-	9.7	0	0	0
O=c1oc(-c2ccc(O)c(O)c2)cc2cc(O)cc(O)c12	0	-	-	0	11.0	0	12.0	8.3
COC(=O)c1cnn2c3c(c(C)nc12)CCCC3	0	0	0	-	11	-	0	0
c1ccc(CSc2ccc(-c3ccc4c(c3)OCO4)nn2)cc1	90	0	0	-	11	35	7.9	0
O=C(Nc1ccc(F)cc1F)C1CCN(S(=O)(=O)c2cccnc2)CC1	0	0	0	0	8.3	0	0	0
Cc1ccc(Oc2ccc(NC(=O)c3ccco3)cc2)cc1	0	0	0	0	0	0	-	-
COc1cccc2cc(C(=O)OCC(=O)NCc3ccc4c(c3)OCO4)c(=O)oc12	0	0	0	-	11	0	0	0
CCCc1nnc(NC(=O)CN2CCN(C)CC2)s1	0	0	0	0	0	0	-	-
CC(=O)Nc1ccc2sn(-c3ccccc3)c(=O)c2c1	-	-	-	0	17	0	8.8	0
COC(=O)c1c(NC(=O)CSc2ncnc3ccccc23)sc(C)c1C	0	0	0	0	0	0	-	-
N#Cc1cc2c(nc1SCc1ccccc1)CCC2	-	0	0	-	0	-	-	-
CCCc1cc(C(=O)NCc2ccccc2)no1	-	0	0	0	0	0	-	-
O=C(Nc1nc2ccccc2n1CCN1CCCCC1)c1ccc(Cl)cc1	-	0	0	-	-	-	-	-
N#Cc1ccc2sn(-c3ccccc3)c(=O)c2c1	-	-	-	0	12	0	7.9	11
O=C(Nc1ccc(-c2nc3ccccc3[nH]2)cc1)c1ccc2c(c1)OCO2	0	0	0	45	19	0	13	0
O=C(NCC1OCCc2ccccc21)c1ccc(NC(=O)c2ccccc2Cl)cc1 (stereo unspecified)	0	0	0	-	0	-	-	-
SMILES	MITF act	HSF1 inhib	HSF-1 act	esBAF inh	SMARCA2 activ	Wnt bcat act	SMARCA2 conf	GAL4-VP16 Luc
COc1ccc(S(=O)(=O)Nc2ccc3c(c2)C(=O)N([C@H](C)CO)C[C@@H](C)[C@@H](CN(C)C(=O)NC2CCCCC2)OCCCC[C@@H](C)O3)cc1	-	-	-	0	-	-	-	-
O=c1c2ccccc2sc2c(CO)ccc(NCCN3CCCCC3)c12	0	0	0	-	8.6	0	29	0
O=C(NCCc1ccc(F)cc1)c1coc(=O)c(Br)c1	0	0	0	0	27.1	0	0	0
C[C@@H]1CCCCO[C@@H](CN(C)Cc2ccccc2)[C@@H](C)CN([C@@H](C)CO)C(=O)c2cc(NC(=O)Nc3ccccc3)ccc2O1	-	-	-	0	-	-	-	-
C/C(=N\N1C(=O)c2ccccc2NC1c1ccccc1)c1ccccc1O (stereo unspecified)	0	0	0	0	9.9	0	0	5.7
Cc1ccc(-c2csc(NC(=O)CSc3nc4ccccc4c(=O)n3CCCN(C)C)n2)cc1	0	0	0	-	10.0	0	0	0
C/C(=N\OC(=O)c1ccc(Cl)cc1)c1sc(-c2ccccc2)nc1C	0	0	0	-	0	-	-	-
COCC(=O)Nc1ccc2c(c1)[C@@H]1C[C@H](CC(=O)NCC3CC3)O[C@H](CO)[C@@H]1O2	-	-	-	0	-	-	-	-
O=C(c1cc(-c2ccc(Cl)cc2)on1)N1CCCC1	0	0	0	0	0	0	-	-
CCn1c(=O)cc(SCC(=O)N2CCOCC2)c2ccccc21	0	0	0	0	0	-	-	-
O=C(Nc1ccc2ccccc2c1)c1ccccc1O	0	0	0	-	0	0	-	-
Cc1ccc(S(=O)(=O)Nc2c(C)nn(C)c2C)c(C)c1	0	0	0	0	0	0	-	-
COc1ccccc1C(=O)Nc1ccc2c(c1)OCCO2	0	0	0	59	8.1	-	0	11
O=C(Nc1ccc(Nc2ccccc2)cc1)c1cccc(F)c1	-	0	66.9	?	9.0	0	0	6.7
Cc1ccc2c(c1)sc[n+]2Cc1ccccc1	0	0	0	54.1	10.1	0	0	7.8
COc1cccc(S(=O)(=O)Nc2ccc3c(c2)C(=O)N(C)[C@@H]2CC[C@@H](CC(=O)O)O[C@@H]2CO3)c1	-	-	-	0	-	-	-	-
CC(C)NC(=O)N(C)C[C@@H]1Oc2ccc(NC(=O)Cc3ccccc3)cc2C(=O)N([C@@H](C)CO)C[C@@H]1C	-	-	-	0	-	-	-	-
COC(=O)NNC(=O)c1ccc(Cl)cc1Cl	0	0	0	-	0	0	-	-
Cc1ccc2nc(SCC(=O)NCc3ccc(S(N)(=O)=O)cc3)[nH]c2c1	-	0	0	0	0	0	-	-
C[C@@H]1CN([C@@H](C)CO)C(=O)c2cc(C#Cc3ccccc3F)cnc2O[C@H]1CN(C)C(=O)Cc1ccccc1	-	-	-	0	-	-	-	-
CCC(=O)N1CC[C@H]2[C@H](CO)Nc3ccc(-c4ccc(OC)cc4)cc3[C@H]21	-	-	-	0	-	-	-	-
O=[N+]([O-])c1ccccc1N/N=C\c1ccccc1F	0	0	65.0	63.3	9.1	57.0	8.9	14.3

Screening data as filed in PubChem.
